# This is a sample that favours compounds with a hit; in the whole collection about 2.4% have one here.
# PABP1 MLLE inh: blocks PAM2 peptide binding to the PABP1 MLLE domain | inhibition, % at 20 µM | P11940 | GST-MLLE / FITC-PAM2 fluorescence polarization | AID 588489 | actives 0.36% (n = 360,000); in the data active means inhibition above about 35%, passing the limit was not always enough;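 further: plate controls were DMSO wells with GST-MLLE for no effect and wells lacking GST-MLLE protein for full effect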
# Target sequence (P11940 whole entry, looked up, the tested form may be a part): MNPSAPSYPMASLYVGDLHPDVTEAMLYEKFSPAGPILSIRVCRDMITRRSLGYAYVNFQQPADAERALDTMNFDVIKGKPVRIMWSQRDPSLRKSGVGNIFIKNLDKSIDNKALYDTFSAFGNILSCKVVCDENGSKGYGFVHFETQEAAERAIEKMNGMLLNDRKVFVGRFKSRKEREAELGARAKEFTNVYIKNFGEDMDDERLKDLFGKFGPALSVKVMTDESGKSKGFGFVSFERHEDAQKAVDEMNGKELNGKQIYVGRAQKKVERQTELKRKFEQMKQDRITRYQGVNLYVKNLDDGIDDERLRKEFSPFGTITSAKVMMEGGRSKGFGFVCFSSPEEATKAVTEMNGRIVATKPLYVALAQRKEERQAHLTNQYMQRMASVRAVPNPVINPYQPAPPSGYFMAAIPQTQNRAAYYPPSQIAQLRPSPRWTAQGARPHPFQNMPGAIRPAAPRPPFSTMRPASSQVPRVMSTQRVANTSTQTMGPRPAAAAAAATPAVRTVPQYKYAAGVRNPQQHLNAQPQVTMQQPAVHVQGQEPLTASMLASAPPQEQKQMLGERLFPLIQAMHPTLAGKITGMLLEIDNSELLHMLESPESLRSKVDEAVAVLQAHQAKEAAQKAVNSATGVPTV
# PHOSPHO1 block: blocks human PHOSPHO1 phosphatase activity; AID 1565; recombinant PHOSPHO1, absorbance phosphatase assay; inhibition, % at 13.3 µM; Q8TCT1; actives 1.1% (n = 290,000); in the data active means inhibition above about 60%
# PABP FP inh: PABP-poly(A) binding inhibition; P11940; PABP-poly(A) RNA binding, fluorescence polarization; calls only at 35 µM; actives 1% (n = 290,000);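 further: calls also rest on retests at 20 µM and on dose response follow-up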
# eIF4H inh: inhibitors of RNA binding by human eIF4H; Q15056; eIF4H fluorescence polarization binding assay; inhibition, % at 35 µM; actives 0.94% (n = 290,000);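 further: calls also rest on retests at 20 µM and on dose response follow-up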
# Efa HMGR inh: E. faecalis class II HMG-CoA reductase inhibition; purified E. faecalis HMGR, NADPH absorbance 340 nm kinetic; inhibition, % at 10 µM; actives 0.41% (n = 190,000); AID 1066;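 active means inhibition above a set limit, the median over all tested compounds plus 3 SD, cut at about 9.5% in these data; inconclusive means no clear call, values can overlap the other calls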;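 further: enzyme runs in reverse so mevalonate oxidation gives rising NADPH absorbance; 0% = complete reaction with DMSO and 100% = background rate lacking mevalonate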
# * hit, by the source's call; i = inactive; ? = inconclusive; / = no result given; + = active, no number. Unless noted, how the calls were made is not given here.
SMILES,PABP1 MLLE inh,PHOSPHO1 block,PABP FP inh,eIF4H inh,Efa HMGR inh
COC(=O)c1ccc(C2C(C(=O)c3cc4ccccc4o3)=C(O)C(=O)N2c2cc(C)on2)cc1 (stereo not given),-34.7,12.7,+,?,/
Cc1ccc(NC(=S)NNC(=O)c2nn(C)c(C)c2Cl)cc1,-15.2,8.1,i,0.8,0.2
CCOc1cccc(=O)c2c(C)n(C)c(C)c12,22.7,19.2,+,59.6*,-3.4
CC(=O)NC(c1ccccc1)c1nc(-c2cccc(C(F)(F)F)c2)cs1 (stereo not given),3.2,/,/,/,/
CN(C)S(=O)(=O)n1cc(/C=C(\NC(=O)c2ccccc2Cl)C(=O)NCCN2CCOCC2)c2ccccc21,8.1,64.9*,i,-7.0,/
O=C(COC(=O)C1CCN(C(=O)c2ccc(Cl)cc2)CC1)Nc1ccccc1F,4.8,/,/,/,/
O=C(NN=C1CCCCCCC1)c1ccc(F)cc1,0.4,-3.7,i,0.6,2.7
CCCCc1c(C)nc2ccccc2c1SCCC(=O)O,-2.5,-36.8,i,9.8*,-5.9
N#Cc1c2c(c(NCCN3CCOCC3)n3c1nc1ccccc13)CCCC2,5.3,23.6,i,24.1,-3.2
CCOc1ccc(NC(=O)NCc2ccco2)cc1,0.0,67.1*,i,2.3,-4.2
CCOCc1c(C(=O)OCC(=O)NCc2ccc(F)cc2)oc2ccccc12,1.7,/,/,/,/
CC1(C)Cc2c(sc3[nH]c(=S)n(Cc4ccccc4)c(=O)c23)CO1,1.7,76.4*,i,7.8,-2.1
Cn1c(SCc2ccc([N+](=O)[O-])cc2)nc2c(c1=O)SCC2,17.8,19.5,+,+,-7.2
Cc1cc(C(=O)CSc2nnc(NCc3ccccc3)s2)c(C)n1C,9.4,91.1*,i,-8.9,-3.7
N=c1c(S(=O)(=O)c2ccc(Br)cc2)cc2c(=O)n3ccccc3nc2n1Cc1ccccc1,70.2,23.9,i,39.2,/
CCCCc1ccc(N2C(=NC(=O)C3CCCO3)SC3CS(=O)(=O)CC32)cc1 (stereo not given),0.2,46.9,/,/,/
CC(=O)N1CC(C)Oc2ccc(S(=O)(=O)NC(CC(=O)O)c3ccccc3C)cc21 (stereo not given),17.4,64.9*,i,-9.5,/
O=C(OCc1c(-c2ccccc2)ncc2ccccc12)N1CCOCC1,8.2,/,/,/,/
O=C(CSc1ncc(-c2ccccc2)[nH]1)Nc1ccccc1,15.0,17.1,i,-8.0,-1.3
COc1cccc(O[C@@H]2O[C@@H]3COC(C)(C)O[C@H]3[C@H](O)[C@H]2NC(C)=O)c1,3.4,11.3,i,-3.6,10.0*
CNc1ccc([N+](=O)[O-])cc1-c1nc2ccccc2[nH]c1=O,4.4,12.2,i,19.8,/
O=C(N/N=C/c1ccncc1)c1cc([N+](=O)[O-])cc([N+](=O)[O-])c1O,6.3,26.7,i,75.6*,-0.8
Cc1cccc2nc(CSCc3ccco3)cn12,43.6*,50.5,+,75.5*,5.4
O=C(c1ccc(S(=O)(=O)N2CCCC2)cc1)N1CCCCC1,-8.3,/,/,/,/
CCn1c(CN2CCCCCC2=O)nnc1SCc1cnc(-c2ccccc2)s1,-39.4,61.8*,i,2.0,-8.9
SMILES,PABP1 MLLE inh,PHOSPHO1 block,PABP FP inh,eIF4H inh,Efa HMGR inh
CCOc1ccc(S(=O)(=O)Nc2cc(Sc3ncn[nH]3)c3oc(=O)sc3c2)cc1,/,102.9*,i,11.4,-0.1
CCN(CC)C(=O)CSc1nc(O)c(Cc2ccc(OC)cc2)c(=O)[nH]1,6.0,18.9,i,-5.7,/
Cc1ccc(S(=O)(=O)Nc2cc(Cl)c(O)c3ncccc23)cc1,40.7*,19.0,i,17.6,/
CCn1c(N)c(C(=O)NC2CCCCC2)sc1=S,41.8*,2.5,i,1.9,2.5
O=c1ccn([C@@H]2O[C@H](CNCc3ccccc3OCc3ccc(Cl)cc3Cl)[C@@H](O)[C@H]2O)c(=O)[nH]1,-9.3,/,/,/,/
O=C(CN1CC(=O)Nc2ccccc21)Nc1ccc(F)c(F)c1,-23.1,-0.9,i,-0.8,-7.7
CC(=O)Nc1cccc(/C(C)=N/NC(=O)c2ccc(O)cc2)c1,0.3,-5.9,i,+,-2.6
COCCNc1nc(NCc2cccc(OC)c2)c2sc(-c3ccccc3)cc2n1,8.9,/,/,/,/
Cc1nc(SCc2nc3ccc(C(=O)c4ccccc4)cc3[nH]2)c2oc3ccccc3c2n1,-19.0,/,/,/,/
COC(=O)C1=C(C)N(Cc2ccccc2)C(=NCC(C)C)N[C@H]1c1ccccc1,/,-46.8,+,94.4,/
O=[N+]([O-])c1ccc(N2CCN(c3cccc(Cl)c3)CC2)cn1,1.9,-27.8,i,0.4,/
COc1ccccc1C(=O)NC(CCSC)C(=O)OCC(=O)c1ccc[nH]1 (stereo not given),5.3,-9.7,+,59.7*,-2.6
N#CC1(c2ccccc2)CCN(S(=O)(=O)c2ccc(OC(F)(F)F)cc2)CC1,1.5,37.1,i,-5.9,/
COc1ccc(C(=O)CCN2CCCC(C)C2)cc1 (stereo not given),40.9*,21.6,i,-16.3,/
CC1(C)OC(=O)C(=CNn2cnc3ccccc3c2=O)C(=O)O1,3.8,63.0*,i,0.8,-1.1
Cc1ccc(S(=O)(=O)NCCC(=O)Nc2ccc(Cl)c(Cl)c2)cc1,1.6,-13.2,i,-7.0,-5.3
O=C(O)c1ccc(O)c(N2C(=O)Nc3ccccc3N2O)c1,-10.1,0.2,+,53.4*,-4.0
OC[C@@H](O)[C@@H](O)[C@H](O)[C@H](O)CO,0.0,/,/,/,/
CCCCNC(=O)Oc1c(Br)cc2sc(=O)oc2c1Br,/,41.6,+,95.7*,/
COc1ccc(NC(=O)c2cc3c(s2)CCC3)cc1S(=O)(=O)N1CCOCC1,-2.5,-1.2,i,100.2*,-5.3
C[C@@H](C(=O)OCn1nnc2ccccc2c1=O)N1C(=O)C2CCCCC2C1=O (stereo not given in full),7.4,28.3,i,-0.2,-3.9
CCCCNS(=O)(=O)c1ccc(Br)cc1N1CCC[C@H]1CO,-0.6,/,/,/,/
CCc1c(O)nc(SCc2nc3ccccc3c(=O)[nH]2)[nH]c1=O,39.5*,-15.1,+,+,0.2
O=C(Cn1nc(C(F)F)cc1C(F)F)NNC(=S)Nc1ccc(Cl)cc1,31.4,99.7*,i,15.7,0.3
Cc1cc(-c2ccccc2)c2c(=O)n(-c3ccccc3)[nH]c2n1,6.6,23.9,i,-14.4,/
O=C(Nc1nc2c(s1)CCCC2)C1CCCN1C(=O)c1cccs1 (stereo not given),-82.9,94.9*,i,-7.0,2.1
